Source: the OligoGym collection

What follows are sequences tested against CADM4 (assay: pooled miR-30 sensor sort-seq; sequence = guide strand). Details: shRNA.
Note: reference of the scale not given here.

| Sequence | sensor-assay potency score (higher = more potent) |
| --- | --- |
| AAGCTGGAAACGCTCATCCTTC | -1.15 |
| TTACGGTCCACACGAAACCGTA | -1.33 |
| TTTCAGCTCCTTGCGGTCCCGG | -0.888 |
| TTTGCTGGTTCCTTGCAGCTGG | 0.149 |
| TGGATGACAACTATGGACCCAT | -0.33 |
| TTCTCTGTCTGTACTTCCTGTC | -0.0405 |
| TCTGTCTGTACTTCCTGTCCTG | 0.306 |
| TATGATCAGAAACACCAGCAGC | -1.06 |
| ACATATGATCAGAAACACCAGC | -1.09 |
| TTATTGGACGCCTCGCAAGTGT | -0.6 |

These sequences were tested against CALB1 in the same assay as above. Details: shRNA.

| Sequence | sensor-assay potency score (higher = more potent) |
| --- | --- |
| TGTCACATCAACTTGAACCGAT | 0.787 |
| TAAGCTTAGAAATATTTTGTGG | -0.267 |
| TAGGTCTGTATACTCGGCTAAT | -1.02 |
| TTTGTGTCATCAACAGTCTTGT | 0.294 |
| TCTTGTTCAACTATATTTGTGA | 0.29 |
| ATTCTTCTCGCACAGATCCTTC | -1.06 |
| TAAGCATAGACTTTCTTCTTTT | -0.786 |
| TTATTTTTTAGATACAGTGTAT | -0.499 |
| TTCTCTGACAGTAAGTTTGTTG | -0.382 |
| AAACAGTATAGAAACAAGCTGA | -0.0132 |
| TATAAAAGAAAATACAGCCTAC | -0.236 |
| TTTAAGAAGAAAATTCTCCTGC | 1.04 |
| TTTTGTGTCATCAACAGTCTTG | 0.226 |
| ATTATTAATATCCAGATCCTGT | -0.387 |
| TTAGATACAGTGTATCACTAGC | 0.553 |
| TTCCCTTGTCACATCAACTTGA | 0.335 |
| TGTAATATTATTAATATCCAGA | -0.351 |
| TTAGGTCTGTATACTCGGCTAA | -0.144 |
| TATTCTTCTCGCACAGATCCTT | 0.132 |
| TATGTATCCATTGCCGTCCTGA | -0.391 |
| TAAATCTGTAATGAGACTGTTA | 0.457 |
| TTCGGTACAGCTTCCCTCCATC | -0.593 |
| TATTTTTCCATCATCTCTTTGC | -0.281 |
| TTGATTGGTAAACTAAATCTGT | -0.119 |

Each sequence was assayed against CAMK2N1 in the same assay as above. Details: shRNA.

| Sequence | sensor-assay potency score (higher = more potent) |
| --- | --- |
| ATAACAACCCGCTTGCTCCGGC | -0.269 |
| TCATCTTCAATAACAACCCGCT | 0.215 |
| TTGTTGGTGTCCTGCAGGCGGC | -1.65 |
| ATCTTCAATAACAACCCGCTTG | -0.788 |
| AATAACAACCCGCTTGCTCCGG | -0.79 |
